MITF TRPM1 inh = reduces MITF-dependent TRPM1 promoter luciferase signal. AID 488899. inhibition, % at 12.5 µM. SK-MEL-5 TRPM1 promoter luciferase, 24 h. hit rate 0.83% among 330,000;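 active = mean inhibition across replicates of 60% or more, whatever share of single replicates reaches that level; inconclusive = some that reach 60%, reason not given; inactive = mean inhibition across replicates below 60%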
MITF act = MITF TRPM1 promoter activation in melanoma cells | SK-MEL-5 TRPM1-promoter luciferase, 24 h; % of positive control, neutral wells = 0 | activation, % at 12.5 µM | AID 588334 | hit rate 0.75% among 300,000;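 active = mean activation of at least 80% with every replicate also reaching 80%; inconclusive = mean reaches 80% but some replicate falls short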;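 also: 0% = neutral control wells and 100% = parthenolide positive control wells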
Wnt bcat act = activators of Wnt/beta-catenin signaling. Wnt/beta-catenin reporter cell assay, activator, plate reader. AID 743398. hit rate 1.2% among 300,000. activation, % at 9.35 µM; in the data active = activation above about 30%, passing the limit was not always enough; inconclusive = no clear call, values can overlap the other calls;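 also: 0% = neutral control wells and 100% = positive control wells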
esBAF inh = blocks esBAF chromatin remodeling in mouse ES cells; Bmi1-luciferase knock-in reporter, 24 h; 100% = twice the neutral-well signal; reporter increase, % at 12.5 µM; AID 602393; hit rate 2% among 350,000; in the data active = activation above about 40%; inconclusive = no clear call, values can overlap the other calls;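 also: 0% = median of the plate's neutral control wells and 100% = double that signal; a rise in the Bmi1 reporter signal indicates esBAF inhibition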
Statin myotox sup = suppression of simvastatin myotoxicity. C2C12 myotubes + simvastatin, ATP luminescence, 48 h; scaled: DMSO 0, geranylgeraniol control 100. rescue of ATP level, % at 7.49 µM. hit rate 0.78% among 330,000;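 active = mean ATP rescue above about 67%, or every replicate alone reaching that limit, limit read from the data, passing the limit was not always enough; inconclusive = no clear call, values can overlap the other calls; inactive = mean under the limit and some replicate under it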;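 also: myotubes were challenged with 10 µM simvastatin during compound exposure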
EBV LMP1 NFkB = inhibitors of Epstein-Barr LMP1-induced NF-kappaB reporter; AID 504558; LMP1-induced NF-kappaB luciferase reporter cells, luminescence; inhibition, % at 12.5 µM; hit rate 0.69% among 350,000; in the data active = inhibition above about 41%; inconclusive = no clear call, values can overlap the other calls;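 also: 0% = neutral control wells and 100% = reference inhibitor control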
* = called active by the depositor; ? = inconclusive; / = no result given. Most compounds without a hit are left out; they make up all but 4% or so of the library.

SMILES	MITF TRPM1 inh	MITF act	Wnt bcat act	esBAF inh	Statin myotox sup	EBV LMP1 NFkB
O=C1N(c2ccc3c(c2)OCCO3)C(c2ccccc2)C1(F)F (stereo not given)	4	-4	-3	/	/	-1
CC(=O)C(Sc1nn(C)c(=S)s1)C(=O)Nc1ccccc1 (stereo not given)	-18	18	/	77*	-3	-18
O=C(NCCc1ccccc1)c1ccc(Cl)c([N+](=O)[O-])c1	-52	53	14	7	-5	-16
Cc1nnc(SCc2cccc3ccccc23)s1	-82	76	11	64*	-6	-26
CCC(CC)c1nnc(NC(=O)c2cc(-c3ccccc3)nc3ccccc23)s1	5	-4	/	/	/	-1
O=C(COC(=O)c1ccccc1SCC(=O)NC1CCS(=O)(=O)C1)NC1CCS(=O)(=O)C1 (stereo not given)	4	-6	/	/	/	3
CCN1CCN(Cc2c3ccccc3cc3ccccc23)CC1	-20	20	49*	5	0	17
CCOc1cc(CNc2ccc3c(c2)OCCO3)cc(Br)c1OC	62*	-60	/	-57	-53	32
CSc1ccccc1OCc1cc(C(=O)N[C@H]2CCCCNC2=O)no1	-95	96*	29	66*	3	-21
Cc1cccc(OCC(=O)Nc2nccs2)c1C	-34	37	37*	/	/	1
Cc1ccc(SCC(=O)NC(=O)NC(C)C)c(C)c1	-11	13	-1	/	/	3
COc1ccc(/C=N/NC(=O)c2cccs2)c2ccccc12	-74	70	6	56*	0	-27
C[C@@H]1CN([C@@H](C)CO)C(=O)c2cc(-c3ccc(C#N)cc3)cnc2O[C@@H]1CN(C)C(=O)c1cccnc1	/	/	/	-9	-6	/
CCOC(=O)c1sc(NC(=O)CN(CC(C)C)CC(C)C)c(C(=O)OCC)c1C	-1	-1	-3	-6	74*	8
CC(C)C(=O)N1CCC(CN=Cc2c(O)n(C3CCCCC3)c(=O)n(C3CCCCC3)c2=O)CC1	9	-10	-5	-1	28	11
COc1cc(NC(=O)[C@@H]2CCCN2S(=O)(=O)c2cccc3cccnc23)cc(OC)c1OC	6	-6	-1	-1	87*	-5
C[C@H]1CN(S(=O)(=O)C(C)(C)C)[C@@H](CCO)/C1=C\c1ccccc1	/	/	-2	/	/	/
C[C@@H]1CN([C@@H](C)CO)S(=O)(=O)c2ccc(C#CC3CC3)cc2O[C@@H]1CN(C)C(=O)Nc1cc(F)ccc1F	/	/	/	/	-10	/
Cc1cc(C)n(CC(=O)NC2CCCc3c2cnn3-c2ccc(C)c(C)c2)n1 (stereo not given)	-33	29	9	59*	37	-11
CCOc1ccc(CCNC(=O)c2cccc(S(=O)(=O)N3CCCC3)c2)cc1OCC	-2	3	2	4	-7	2
O=C(Nc1ccc(-c2nc3ccccc3o2)cc1)C1CCCO1 (stereo not given)	-38	36	/	-49	-72	-11
COc1ccc(Cn2nnnc2C(c2ccccc2OC)N2CCC(C(N)=O)CC2)cc1 (stereo not given)	11	-10	-1	0	100*	-5
COCCN(C(=O)C1CC1)c1nnc(-c2ccc(C)cc2)s1	-31	30	26	17	-13	-4
COc1ccccc1OCc1cc(C(=O)N(C)CCC2CCCCO2)no1 (stereo not given)	-47	52	20	76*	7	-27
COc1ccc2c(c1)CC/C(=C/c1cc(OC)c(OC)c(OC)c1)C2=O	-3	7	-4	-4	2	-2
SMILES	MITF TRPM1 inh	MITF act	Wnt bcat act	esBAF inh	Statin myotox sup	EBV LMP1 NFkB
NS(=O)(=O)c1ccc(-c2ccc(/C=C3\NC(=S)NC3=O)o2)cc1	7	-7	2	/	/	2
COc1ccc(C(=O)N2CCN(c3cccc(Cl)c3)CC2)c(OC)c1	11	-12	-2	3	-65	5
COc1c(O)cc2oc(-c3ccc(O)cc3)cc(=O)c2c1O	-34	41	39*	0	0	-6
Cc1noc(C)c1S(=O)(=O)N1CCC(C(=O)N(C)Cc2ccccc2)CC1	16	-14	-3	-1	-11	1
CCOC(=O)c1c(C)sc2c1N(C(=O)CCl)c1cc(Cl)ccc1S2	82*	-81	/	/	/	-4
Nc1ccc(C#Cc2ccc3oc4ccccc4c(=O)c3c2)cc1	-53	58	20	42*	13	9
OCC1(CCOc2ccccc2)CCN(Cc2ccccc2C(F)(F)F)CC1	-11	3	41*	-4	-1	-4
C[C@@H]1CN([C@@H](C)CO)C(=O)Cc2cc(NC(=O)Cc3cn(C)c4ccccc34)ccc2O[C@H]1CN(C)Cc1ccc(C(F)(F)F)cc1	/	/	/	5	104*	/
CCOC(=O)C1=C(C)N=C2SC(C)C(=O)N2C1c1ccc(C(=O)OC)cc1 (stereo not given)	-6	6	0	2	91*	-1
O=C(C[n+]1cccc(Br)c1)c1ccc(-c2ccccc2)cc1	-11	15	2	44*	-17	15
C[C@@H]1CN([C@@H](C)CO)C(=O)c2cccc(NS(=O)(=O)c3cn(C)cn3)c2O[C@H]1CN(C)C(=O)NC1CCCCC1	/	/	/	-2	11	/
Cc1cccc(NC(=O)NCC(c2ccco2)N2CCCCC2)c1 (stereo not given)	-19	18	-2	16	7	-2
Cc1sc(=NC(=O)c2ccco2)n(C)c1-c1ccc(F)cc1	-109	101*	/	/	/	-5
C[C@H](CO)N1C[C@H](C)[C@@H](CN(C)S(=O)(=O)c2cn(C)cn2)Oc2c(NC(=O)c3nc4ccccc4s3)cccc2C1=O	/	/	/	-1	-43	/
Cc1cccc(NC(=O)c2ccc3c(=O)n4c(nc3c2)CCCCC4)n1	-2	3	35*	-37	-11	21
C=C1CC(COc2ccc3c(C)c(Cl)c(=O)oc3c2)(c2ccccc2)OC1=O (stereo not given)	101*	/	-1	/	/	1
COc1ccc2c(c1)O/C(=C\c1ccco1)C2=O	-69	72	11	30	18	-22
O=C(/C=C/c1ccccc1)Nc1cccc(C(=O)O)c1	99*	-98	-4	/	/	80*
O=Cc1c(-c2ccc(Cl)cc2)oc2ccc(O)cc12	/	/	84*	?	16	/
CCOc1ccc(NC(=O)CSc2nccn2Cc2ccco2)cc1	-45	49	10	21	0	-19
Cc1ccccc1NCCC(=O)Nc1ccc(F)cc1	/	/	5	5	5	-5
Cc1noc(C)c1CSCC(=O)N1CCN(c2ccc(F)cc2)CC1	3	-5	-4	7	31	8
O=C(Cc1ccccc1)Nc1nc2ccccc2s1	-83	?	8	50*	/	-32
CNS(=O)(=O)c1ccc(NC(=O)C2c3ccccc3Oc3ccccc32)cc1	-3	-3	/	/	/	2

Source: PubChem (Broad Institute)
